# Results from PubChem BioAssay (NCATS).
# Inconclusive results are not listed. Values without a mark were called inactive. Calls follow the shape of the dose curve; as a rule, active = well fitted inhibition curve with a large enough effect; inconclusive = small, poorly fitted or top-dose-only effect; inactive = flat fitted curve, though single readings scatter.
# Test: qHTS to identify inhibitors of the type 1 interferon - major histocompatibility complex class I in skeletal muscle: primary screen against the NCATS LOPAC collection (AID 1347405);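 also: lytic HiBiT luminescence reporting HLA-B protein level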
# Conditions: iHSKM muscle cells, IFN-b-induced MHC-I HiBiT luminescence, 24 h; series mostly up to 45.9 µM; activity change, negative = inhibition: at the top concentration
# Text: Assay Submitter (PI): Travis B. Kinder Ph.D. & James Inglese Ph.D.
# Assay Development and Screening Technology Laboratory (ADST)
# National Center for Advancing Translational Sciences (NCATS), Rockville, MD
# National Institute of Health (NIH), Bethesda, Maryland
# Idiopathic inflammatory myopathies, collectively referred to as myositis, are a group of rare autoimmune diseases characterized by skeletal muscle inflammation, weakness, and usually accompanied by systemic pathologies of the skin, lungs, or vasculature. Current immunosuppressive therapies and glucocorticoids are often not curative and are accompanied by harsh side effects, especially in children with juvenile myositis. We initiated a drug repurposing and development program to identify more targeted, less toxic therapeutics to treat myositis. Although its cause is not known, muscle from a subset of patients have an abundance of the inflammatory type 1 interferon (IFN) and a down-stream product major histocompatibility complex class I (MHC class I), which are both thought to contribute to damage and weakness. We conducted quantitative high throughput screening on 6,576 compounds (4,679 unique) through a series of cell-based assays to identify those that inhibit the IFN-stimulated expression of MHC class I in muscle precursor cells (myoblasts). The compound identification and evaluation strategy utilized a primary screen with reporter-tagged MHC class I in genome-engineered myoblasts, ATP content counter screen for viability, HLA-ABC immunofluorescence secondary screen, and HLA-B RT-qPCR tertiary screen.
# The primary screen utilized CRISPR/Cas9 genome-engineering of immortalized human myoblasts, C25cl48, where a pro-luminescent reporter HiBit was fused to the C-terminus of endogenous MHC class I allele HLA-B*08:01 (HLA-B HiBit myoblasts). HiBit is an 11 amino acid fragment of NanoLuc luminescent reporter (Promega Corporation), and when complexed to the larger LgBit fragment, the reconstituted enzyme produces light in the presence of furimazine substrate (Schwinn et al., 2018). Briefly, HLA-B HiBit myoblasts were plated into 1536-well plates, treated with 4.0 ng/ml human IFN-beta and 1,280 compounds from the Library of Pharmacologically Active Compounds 1280 library (LOPAC1280, Sigma Aldrich) in a 7-point, 1:4.3 titration with a high final concentration of 46 uM. After 24 hrs of treatment, cells were assayed by Nano-Glo HiBiT Lytic Detection System (Promega) and luminescence measured by a ViewLux 1430 Ultra HTS (Perkin Elmer).
# Schwinn MK, Machleidt T, Zimmerman K, Eggers CT, Dixon AS, Hurst R, Hall MP, Encell LP, Binkowski BF, Wood K V. 2018. CRISPR-Mediated Tagging of Endogenous Proteins with a Luminescent Peptide. ACS Chem Biol 13:467-474. doi:10.1021/acschembio.7b00549
# PROTOCOL TABLE (as described by Inglese et al., 2007)
# SEQUENCE No. (e.g., 1, 2, 3, etc.); […] (e.g., Cells, Incubation, Reagent, etc.); VALUE; DESCRIPTION
# 1a; Cells; 5 uL; Use a Multidrop Combi (Thermo Scientific) to seed 350 cells/well into nine Greiner 1536 well white/solid bottom, high base, TC plates in 5 ul/well of iHSKM growth medium (GM) without dexamethasone into columns 1+2. Add metal lids with gas-exchange holes
# 1b; Cells; 5 uL; Use a Multidrop Combi (Thermo Scientific) to seed 350 cells/well into nine Greiner 1536 well white/solid bottom, high base, TC plates in 5 ul/well of iHSKM GM without dexamethasone + 4 ng/ml IFN-b into columns 3 - 48. Add metal lids with gas-exchange holes
# 2; Incubate; 1 hr; Incubate at 37 C, 5% CO2, 95% RH
# 3; Compounds; 23 nl; Use Pin Tool (Wako) to transfer DMSO control, ruxolitinib IFN-b inhibitor control [High Concentration = 80 uM final, 16-pt, 1:2 in duplicate], and library compounds in DMSO
# 4; Incubate; 24 hrs; Incubate at 37 C, 5% CO2, 95% RH
# 5; Dispense; 2.5 ul; Use BioRAPTR FRD (Beckman Coulter) to add HiBit lytic reagent
# 6; Incubate; 10 min; Incubate in the dark at ambient temperature for lysis
# […]
# % is scaled to controls: 0 for no effect and ±100 for the full control effect.
row,SMILES,"activity change, negative = inhibition [%]"
1,NC(=O)c1cccc(N)c1,3.59
2,CCCCS(=N)(=O)CCC(N)C(=O)O (stereo not drawn),0.913
3,OCc1ccc(-c2nn(Cc3ccccc3)c3ccccc23)o1,-15.3
4,CNS(=O)(=O)CCc1ccc2[nH]cc(C3CCN(C)CC3)c2c1,-4.25
5,CC(C)NCC(O)c1ccc(NS(C)(=O)=O)cc1 (stereo not drawn),-3.59
6,CCN(CC)CCn1c(=O)c(Cc2ccc(OC)cc2)nc2ccccc21,-0.0138
7,Nc1nc(N)c2nc(CNc3ccc(C(=O)NC(CCC(=O)O)C(=O)O)cc3)cnc2n1 (stereo not drawn),1.55
8,NC(=O)c1ccc2[nH]ccc2c1,-7.39
9,CCN(CC)CC#CCOC(=O)C(O)(c1ccccc1)C1CCCCC1 (stereo not drawn),-3.52
10,CC1=C(C(=O)O)N2C(=O)[C@@H](NC(=O)C(N)c3ccccc3)[C@H]2SC1 (stereo partly drawn),0.706
11,CC1CC2C3CCC4=CC(=O)C=C[C@]4(C)[C@@]3(F)[C@@H](O)C[C@]2(C)[C@@]1(O)C(=O)CO (stereo partly drawn),-18.1
12,CCN1CCCC1CNC(=O)c1cc(S(N)(=O)=O)ccc1OC (stereo not drawn),-8.6
13,O=C(O)C1CCCN(CCC=C(c2ccccc2)c2ccccc2)C1 (stereo not drawn),9.25
